Results taken from PubChem BioAssay AID2685 (National Center for Advancing Translational Sciences (NCATS), 2010).
In all, about 320,000 compounds went through this assay and about 2,100 (0.66%) were called active. Not shown: some 53% with an inconclusive outcome. The call rests on the fitted dose curve; in most records, active means well fitted inhibition curve with a large enough effect in the signal ratio, with a control signal flat (not every such curve was filed as active); inconclusive means small, poorly fitted or top-dose-only effect, or effect the other way, or a change in a side signal; inactive means flat fitted curve, though single readings scatter; the % refers to the signal ratio. Only a selection was taken, and actives are over-represented in it overall.

Test: qHTS Assay for Lipid Storage Modulators in Drosophila S3 Cells;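 on cell number change: cells counted by Cell Tracker Red CMTPX staining in the red channel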; on lipid storage change, negative = inhibition: on the % scale 0 is the no-effect control and ±100 the full control effect
Settings: BODIPY lipid droplet fluorescence, 18-24 h, cells fed with added oleic acid; cell number change: measured here: cell count max response; series mostly up to 46.1 µM; lipid storage change, negative = inhibition: at the top concentration
Method in brief: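 Drosophila S3 cells loaded with oleic acid (400 uM, as added) and compounds at several concentrations; lipid droplets imaged by 488-nm laser-scanning cytometry, 500–530 nm intensity and object ratio to cell channel. Percent activity normalized to 20 uM Triacsin C.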
Potency means the concentration at half of the fitted maximal effect.

SMILES | lipid storage change, negative = inhibition | cell number change | Potency | outcome
COc1ccc(O)c(-c2cc(-c3ccccc3[N+](=O)[O-])[nH]n2)c1 | 7.36% (inactive) | -1.9% | – | –
O=C(COC(=O)c1cccc(C(=O)OCC(=O)NC2CCCCC2)n1)NC1CCCCC1 | – | -17.1% | 20.6 µM (active) | –
Cc1cc(=O)n2nc(N3CCC(C(=O)NCCc4ccccc4)CC3)sc2n1 | 16.9% (inactive) | 7.93% | – | –
Cc1ccc(S(=O)(=O)N2CCOC2CNC(=O)C(=O)NCCCN2CCOCC2)cc1 (stereo unspecified) | – | -5.14% | – | inactive [at 0.369 µM]
COc1ccc(NC(=O)C2CCN(S(=O)(=O)c3cccc4cccnc34)CC2)cc1OC | -9.44% (inactive) | -22.5% | – | –
COCCN1C(=O)N[C@@H](c2ccco2)C(C(C)=O)=C1C | -6.07% (inactive) | 3.8% | – | –
c1ccc(-c2cn3nc(-c4ccccc4)c(-c4ccccc4)nc3n2)cc1 | -0.159% (inactive) | 19.6% | – | –
CCCCSc1nnc([C@@H]2CCCN2C(=O)OC(C)(C)C)o1 | 11.2% (inactive) | -21.2% | – | –
O=C(CN1CCN(Cc2ccccc2)CC1)N1CCN(c2ccccc2)CC1 | 9.16% (inactive) | 9.09% | – | –
Cc1cc(C)c(C)c(S(=O)(=O)N[C@@H](C)C(=O)OCC(N)=O)c1C | -8.61% (inactive) | -24.5% | – | –
CCOC(=O)C1=C(CS(=O)(=O)c2ccccc2)NC(=O)NC1c1cccc(OC)c1 (stereo unspecified) | 8.29% (inactive) | 15.2% | – | –
NC(=O)C1=C[C@@H](c2coc3ccccc3c2=O)C[C@@H](OCc2ccc(CO)cc2)O1 | 12.2% (inactive) | 16% | – | –
COc1ccc(Cc2c(C)nc(N)nc2Cl)cc1 | – | 9.54% | – | inactive
COc1ccccc1/C=C/C(=O)c1ccc(Cl)cc1 | – | 1.97% | 4.61 µM (active) | –
CCC1(C)CC(CC(=O)O)(c2ccccc2OC)CCO1 (stereo unspecified) | – | -13.5% | 29.1 µM (active) | –
CC(Oc1cccc(Cl)c1)C(=O)Nc1ccccc1N1CCCCC1 (stereo unspecified) | -4.15% (inactive) | 7.85% | – | –
O=C(O)c1ccc(-n2ccnc2)c([N+](=O)[O-])c1 | – | 9.03% | – | inactive
O=C1/C(=C/c2ccccc2)SC(=S)N1CC(=O)N1CCCCC1c1cccnc1 (stereo unspecified) | – | 6.85% | – | inactive
Cc1cccc(NS(=O)(=O)c2ccc(C(=O)N3CCC3)cc2)c1C | 21.3% (inactive) | 19.3% | – | –
CSc1nc(=S)n(-c2ccccc2)c(C)c1C(C)=O | -5.3% (inactive) | -14.2% | – | –
CCC(C)[C@@H](C(=O)N1CCNCC1)n1cc(CCCN=C(N)N)nn1 (stereo partly specified) | -8.66% (inactive) | -4.28% | – | –
CCOc1ccc(C(C)=O)cc1COc1ccc(-c2nnco2)cc1 | – | – | 1.84 µM (active) | –
CCCc1nnc(NC(=O)CS(=O)(=O)c2ccccc2)s1 | 2.43% (inactive) | -20% | – | –
O=C(NC(Cc1ccccc1)C(=O)O)C1CCCCC1 (stereo unspecified) | -0.512% (inactive) | -3.98% | – | –

SMILES | lipid storage change, negative = inhibition | cell number change | Potency | outcome
COc1ccc(S(=O)(=O)NCCc2c[nH]c3ccc(Cl)cc23)cc1 | – | – | 20.6 µM (active) | –
CC(Sc1nccn1C)C(=O)Nc1ccccc1 (stereo unspecified) | 7.52% (inactive) | -8.41% | – | –
CC(=O)Nc1cccc(Oc2ncnc3scc(-c4ccccc4)c23)c1 | 9.37% (inactive) | 1.71% | – | –
O=C(N/N=C/C=C/c1ccc([N+](=O)[O-])cc1)C1COc2ccccc2O1 (stereo unspecified) | 1.32% (inactive) | -22.4% | – | –
CCCNS(=O)(=O)c1cccc2cccnc12 | -0.974% [at 9.22 µM] (inactive) | 2.48% | – | –
O=C(NCC1CC1)c1ccc2c(c1)S(=O)(=O)c1cc(Cl)ccc1C2=O | 5.36% (inactive) | 7% | – | –
O=C(N/N=C/c1cccnc1)c1ccc(NC(=O)c2ccc(Cl)cc2)cc1 | – | 0.451% | 0.13 µM (active) | –
COc1ccc(NC(=O)C2C(c3ccccc3)C2(Cl)Cl)cc1 (stereo unspecified) | -5.18% (inactive) | 19.2% | – | –
COc1ccc(Cl)cc1NC(=O)COC(=O)CNC(=O)c1ccc([N+](=O)[O-])c(C)c1 | -1.38% (inactive) | 7.48% | – | –
Cc1cc(=O)n2nc(N3CCC(C(=O)N4CCN(C)CC4)CC3)sc2n1 | – | 5.43% | 6.51 µM (active) | –
S=c1[nH]nc(-c2cccnc2)n1/N=C/c1ccco1 | -15.6% (inactive) | 1.79% | – | –
COCCCNC(=O)c1c(N)n(/N=C/c2ccccn2)c2nc3ccccc3nc12 | – | – | 7.31 µM (active) | –
COc1cccc(C(=O)NC23CC4CC(CC(C4)C2)C3)c1 | 15.8% (inactive) | 26.5% | – | –
CCCCCC(=O)N1CCN(CCN=CC2=C(O)CC(c3cccs3)CC2=O)CC1 (stereo unspecified) | -4.09% (inactive) | 0.809% | – | –
OCCC1CN(Cc2cc3c(cc2Cl)OCO3)CCN1C1CCCCC1 (stereo unspecified) | 18% (inactive) | 2.14% | – | –
CC(C)(C)c1cc(N2CCOCC2)n2ncc(-c3ccccc3)c2n1 | – | -9.44% | – | inactive
O=C(NC1CCCC1)C(c1ccsc1)N(C(=O)Cc1cccs1)c1ccc(F)cc1 (stereo unspecified) | -14.8% (inactive) | -21.2% | – | –
O=C(NCCOc1nc(N2CCOCC2)nc(N2CCOCC2)n1)Nc1ccccc1 | 6.9% (inactive) | -14.8% | – | –
O=C(COC(=O)Cc1ccc(Br)cc1)NC1CCCCCC1 | -20.9% (inactive) | -16.9% | – | –
CCN(CC)C(=O)CSc1nc(-c2cccs2)cc(-c2cccs2)c1C#N | – | -14% | 14.6 µM (active) | –
COc1cc2c(cc1OC)CN(C(=S)Nc1ccc(C)cc1C)CC2 | -12.4% (inactive) | -5.84% | – | –
COc1cccc(C(=O)NC(=S)Nc2cccnc2)c1 | 1.88% (inactive) | -2.34% | – | –
Cc1ccc(S(=O)(=O)N2CCCOC2)cc1 | – | -23.3% | 20.6 µM (active) | –
CN(C)CCCNc1oc(-c2cccc(Cl)c2)nc1C#N | – | 5.97% | 23.1 µM (active) | –

SMILES | lipid storage change, negative = inhibition | cell number change | Potency | outcome
CN(CC(=O)OCC(=O)c1c(N)n(C)c(=O)n(C)c1=O)S(=O)(=O)c1ccc(Cl)cc1 | -4.29% (inactive) | -11.5% | – | –
CCOc1ccc(S(=O)(=O)N2CCC(C(=O)N3CCc4ccccc4C3)CC2)cc1 | – | -23.3% | 7.31 µM (active) | –
Oc1ccc2ccccc2c1N=Nc1ccc(F)cc1 | – | -18.6% | 5.8 µM (active) | –
CCC(=O)Nc1ccc2c(c1)ncn2-c1ccc(C)cc1 | -1.57% (inactive) | 19.8% | – | –
CN(c1ccc(C(=O)N2CCN(c3ccc(F)cc3)CC2)cc1)S(C)(=O)=O | – | – | – | inactive
CC(C)NC(=O)CN(C)S(=O)(=O)c1ccc(F)cc1 | -5.26% (inactive) | 0.117% | – | –
COc1ccc2cc(CCNC(=O)c3cccc([N+](=O)[O-])c3)c(=O)[nH]c2c1 | 1.68% (inactive) | 9.49% | – | –
CSc1c(CC(=O)NCCCO)n(Cc2ccccc2)c2ccccc12 | -9.68% (inactive) | -1.72% | – | –
COc1ccccc1/C=N/OC(=O)c1ccc(F)cc1 | -0.325% (inactive) | 3.91% | – | –
COCc1cc(C)nc(SCC[N+](C)(C)CC(=O)c2ccc(Br)cc2)c1C#N | 0.0033% (inactive) | – | – | –
COC(=O)CNc1nc(C2CC2)nc2c1nnn2Cc1ccccc1Cl | -17.4% (inactive) | -11.7% | – | –
COCCNC(=O)c1cccc2c1-c1ccccc1C2=O | -7.63% (inactive) | -10.2% | – | –
COc1ccc(/C=C/c2c([N+](=O)[O-])c(=O)n(C)c(=O)n2C)cc1 | 1.15% (inactive) | -2.6% | – | –
COc1ccc(S(=O)(=O)Nc2ccc(NC(C)=O)cc2)cc1 | 13.9% (inactive) | 29.3% | – | –
CCN(CC(=O)Nc1c(F)cccc1F)C(=O)c1ccc(S(=O)(=O)N2CCCC2)cc1 | – | 23.3% | – | inactive
COc1ccc(N(C(=O)CNC(=O)c2ccco2)C(C(=O)NCC2CCCO2)c2ccccc2)cc1OC (stereo unspecified) | – | 7.66% | – | inactive
CNC(=O)Cn1c(C)cc(=O)c2cccc(C)c21 | 10.6% (inactive) | 13.3% | – | –
CN(Cc1ccco1)c1ncnc2ccc(-c3ccc4c(c3)OCCO4)cc12 | 25% (inactive) | – | – | –
CCCOc1ccc(CCC(=O)O)cc1 | 4.14% (inactive) | 1.83% | – | –
CC(C)(C)c1ccc(C(=O)OCC(=O)NC2CC2)cc1 | – | – | – | inactive
O=C(Cn1cnc2c(cnn2-c2ccccc2)c1=O)Nc1ccc(S(=O)(=O)N2CCOCC2)cc1 | 0.0141% (inactive) | -0.435% | – | –
Oc1ccccc1-n1c(-c2ccccc2)ccc1-c1ccccc1 | – | -6.63% | 2.06 µM (active) | –
Cc1ccc(-c2cc(C(F)(F)F)n3ncc(C(=O)O)c3n2)cc1 | -0.719% (inactive) | -10.1% | – | –
O=C(N/N=C/c1ccco1)C12CC3CC(CC(C3)C1)C2 | -8.38% (inactive) | -15.4% | – | –

SMILES | lipid storage change, negative = inhibition | cell number change | Potency | outcome
CC(NC(=O)c1ccccc1)C(=O)NC1=NCCS1 (stereo unspecified) | -13.9% (inactive) | -3.51% | – | –
Cn1c2ccccc2c(=O)c2ccc(C#Cc3ccc(N)cc3)cc21 | -0.819% (inactive) | 2.27% | – | –
CCCCN(CC)C(=O)c1n[nH]c(=O)c2ccccc12 | – | -6.59% | 29.1 µM (active) | –
C/C(=N\NC(=O)c1cccc([N+](=O)[O-])c1)c1cccc(NC(=O)C2CC2)c1 | 11.2% (inactive) | -1.94% | – | –
Cc1cc2c(cc(C(=O)OC(C(=O)NC3CCCCC3)C(C)C)n2C)o1 (stereo unspecified) | – | -21.3% | 1.46 µM (active) | –
Cc1ccc(-c2nnnn2C2C/C(=N\NC(N)=S)C3OCC2O3)cc1 (stereo unspecified) | -15.2% (inactive) | -15.7% | – | –
O=C(NNC1CC(=O)N(c2ccc(Cl)cc2)C1=O)c1ccccn1 (stereo unspecified) | -2.98% (inactive) | 6.05% | – | –
CN(C)S(=O)(=O)c1ccc(N2CCCC2)c(C(=O)Nc2ccccc2F)c1 | 14.2% (inactive) | 25.2% | – | –
CC(C)Oc1ccc(/C=C/C(=O)NCC2COc3ccccc3O2)cc1 (stereo unspecified) | -7.62% (inactive) | -3.08% | – | –
CCc1ccccc1N1CCN(S(=O)(=O)c2cc(OC)ccc2OC)CC1 | – | – | – | inactive
O=C(c1ccc([N+](=O)[O-])cc1)N1CCN(Cc2ccccc2)CC1 | 4.25% (inactive) | 11.4% | – | –
CCN(CC)c1nc(-c2ccc(Cl)cc2)cc(C(F)(F)F)c1C#N | 21% (inactive) | -4.2% | – | –
O=S(=O)(Nc1ccncc1)c1ccc(Cl)cc1 | – | -14.9% | 10.3 µM (active) | –
C=C1CCN(C(C(=O)OC)C(C)C)S(=O)(=O)c2ccccc21 (stereo unspecified) | -1.62% (inactive) | 0.159% | – | –
C/C(=N\NC(=O)c1c(C)nc2ccccn12)c1ccco1 | -0.446% (inactive) | -20.6% | – | –
O=C(NC(Cc1ccccc1)C(=O)O)/C(=C/c1ccco1)NC(=O)c1cccc([N+](=O)[O-])c1 (stereo unspecified) | -3.12% (inactive) | -0.0963% | – | –
CCCc1ccc(OCCNC(=O)C2CCCCC2)cc1 | 10.9% (inactive) | -6.51% | – | –
CCOc1ccccc1C(=O)N1CCC(n2nnc3cc(C(F)(F)F)ccc32)CC1 | – | – | – | inactive
C=CCSc1nc(=O)n2ccccc2n1 | – | – | – | inactive
CCOc1ccc(C2c3[nH]c4ccccc4c3C[C@H]3C(=O)N(C4CC4)CC(=O)N23)cc1OC (stereo partly specified) | 9.36% (inactive) | 5.07% | – | –
COC(=O)CN(c1cccc(C(C)=O)c1)S(C)(=O)=O | 8.86% (inactive) | -12.6% | – | –
